Test results from PubChem BioAssay (EPA / NIEHS).
Inconclusive results are not listed. Calls of active or inactive are those of the source. The calls were made as follows: active = hit-call score of the fitted dose curve at least 0.9, where 1 is the maximum; inconclusive = response in the unintended direction; inactive = score below 0.9.

Legend:
[1] = molecular target: human Adenosine A1 Receptor (AdoRA1), ADORA1 (gene 134) (UniProt P30542); experiment: NVS_GPCR_hAdoRA1: NovaScreen (NVS) G Protein-Coupled Receptor Assay for human Adenosine A1 Receptor (AdoRA1) (AID 2283254)
In short: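 Membranes from human cortical tissue were incubated with radioligand and test chemical for 1 hour, then filtered and counted. Activity was taken as signal loss relative to DMSO, screened at 25 uM in duplicate before concentration-response follow-up.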

[2] = molecular target: guinea pig Leukotriene D4 Receptor (LTD4), CYSLTR1 (gene 100135514) (UniProt Q2NNR5); experiment: NVS_GPCR_gLTD4: NovaScreen (NVS) G Protein-Coupled Receptor Assay for guinea pig Leukotriene D4 Receptor (LTD4) (AID 2283248)
In short: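 Radioligand displacement on guinea pig lung membranes, 1 h incubation, filtration and scintillation counting; DMSO as negative control. Duplicate 25 uM primary screen, then singleton concentration-response up to 50 uM.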

[3] = test system: rat Monoamine Oxidase, MAO-A, Central (MAOAC), gene 29253; experiment: NVS_ENZ_rMAOAC: NovaScreen (NVS) Enzymatic Assay for rat Monoamine Oxidase, MAO-A, Central (MAOAC) (AID 2283243);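 also: potency refers to inhibition seen as signal drop below DMSO baseline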
In short: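 Rat brain tissue extract used as enzyme source in a cell-free radiometric assay, read by scintillation counting 1.5 hours after dosing. Loss of signal relative to DMSO baseline scored; primary screen at 25 uM in duplicate, actives followed up in concentration series.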

[4] = molecular target: sheep Cyclooxygenase-1 (Cox1), PTGS1 (gene 443551) (UniProt P05979); experiment: NVS_ENZ_oCOX1: NovaScreen (NVS) Enzymatic Assay for sheep Cyclooxygenase-1 (Cox1) (AID 2283239);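 also: actives reduce cyclooxygenase activity so potencies are for inhibitors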
In short: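 Colorimetric enzyme readout using sheep seminal-vesicle cyclooxygenase-1, measured 0.66 h post-dosing. Single-concentration duplicates at 25 uM first, then concentration series for actives, with DMSO as baseline and plate controls.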

[5] = molecular target: guinea pig Opioid, Kappa 1 Receptor (OpiateK), OPRK1 (gene 100135587) (UniProt P41144); experiment: NVS_GPCR_gOpiateK: NovaScreen (NVS) G Protein-Coupled Receptor Assay for guinea pig Opioid, Kappa 1 Receptor (OpiateK) (AID 2283252);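 also: radioligand displacement from kappa opioid receptor in guinea pig cerebellar membranes; active means reduced radioligand binding relative to DMSO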
In short: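 Signal is scintillation counts of filter-trapped radioligand bound to guinea pig cerebellar membrane receptor, measured 2 hours post-dosing. Activity is loss of binding versus DMSO, first at 25 uM in duplicate, then as concentration series for actives.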

[6] = molecular target: Adenosine receptor A1 (Bos taurus) (UniProt P28190); experiment: NVS_GPCR_bAdoR_NonSelective: NovaScreen (NVS) G Protein-Coupled Receptor Assay for bovine Adenosine Receptor (AdoR), Non-selective Binding (AID 2283244)
In short: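 Bovine striatal membranes, radioligand displacement binding, 1 h after dosing, filter-based scintillation counting. Screened in duplicate at 25 uM, then concentration-response up to 50 uM; loss of specific binding relative to DMSO.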

[7] = test system: guinea pig Leukotriene B4 Receptor (LTB4), gene 100379538; experiment: NVS_GPCR_gLTB4: NovaScreen (NVS) G Protein-Coupled Receptor Assay for guinea pig Leukotriene B4 Receptor (LTB4) (AID 2283247)
In short: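 Radioligand displacement on guinea pig spleen membranes, filter-based scintillation counting 2 h after dosing. Primary duplicate single point at 25 uM; hits over threshold (e.g. 30% inhibition) run in concentration-response up to 50 uM, DMSO baseline.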

[8] = molecular target: human Serotonin, 5-Hydroxytryptamine Receptor 6 (5HT6), HTR6 (gene 3362) (UniProt P50406); experiment: NVS_GPCR_h5HT6: NovaScreen (NVS) G Protein-Coupled Receptor Assay for human Serotonin, 5-Hydroxytryptamine Receptor 6 (5HT6) (AID 2283253)
In short: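 Radioligand binding to 5HT6 in HEK293-derived membranes, cell-free, 1 h after dosing; bound ligand measured by filter-based scintillation counting. Primary screen in duplicate at 25 uM; actives retested in concentration series.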

[9] = molecular target: human Serotonin, 5-Hydroxytryptamine Receptor 7 (5HT7), HTR7 (gene 3363) (UniProt P34969); experiment: NVS_GPCR_h5HT7: NovaScreen (NVS) G Protein-Coupled Receptor Assay for human Serotonin, 5-Hydroxytryptamine Receptor 7 (5HT7) (AID 2283255);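 also: hits reduce specific radioligand binding relative to DMSO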
In short: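 Radioligand displacement on membranes from CHO cells expressing human 5HT7, 1 h incubation, filter-based scintillation counting. Primary screen used a single 25 uM concentration in duplicate; actives were followed up in concentration series.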

[10] = molecular target: human Adenosine A2a Receptor (AdoRA2a), ADORA2A (gene 135) (UniProt P29274); experiment: NVS_GPCR_hAdoRA2a: NovaScreen (NVS) G Protein-Coupled Receptor Assay for human Adenosine A2a Receptor (AdoRA2a) (AID 2283256)
In short: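 Radioligand displacement on HEK293-derived membrane protein, cell-free; filter-based scintillation counting 1.5 hours after dosing, loss of signal vs DMSO. Single-point duplicate screen at 25 uM, actives retested in concentration series.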

[11] = molecular target: human Adrenergic, Alpha 2A Receptor (Adra2A), ADRA2A (gene 150) (UniProt P08913); experiment: NVS_GPCR_hAdra2A: NovaScreen (NVS) G Protein-Coupled Receptor Assay for human Adrenergic, Alpha 2A Receptor (Adra2A) (AID 2283257)
In short: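 Radioligand filter-binding was run on HT29-derived membranes, cell-free, read by scintillation counting 1 h after dosing. Primary screening was in duplicate at 25 uM, with concentration series in follow-up. Loss of signal versus DMSO indicates displacement.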

[12] = molecular target: human Adrenergic, Alpha 2c Receptor (Adra2C), ADRA2C (gene 152) (UniProt P18825); experiment: NVS_GPCR_hAdra2C: NovaScreen (NVS) G Protein-Coupled Receptor Assay for human Adrenergic, Alpha 2c Receptor (Adra2C) (AID 2283259)
In short: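 Radioligand binding on Sf9-expressed receptor membranes, 1 h after chemical dosing, filter-based scintillation read-out. Loss of binding fitted positively versus DMSO; primary duplicate screen at 25 uM, actives retested in concentration series.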

[13] = molecular target: Type-1 angiotensin II receptor (Homo sapiens) (UniProt P30556); experiment: NVS_GPCR_hAT1: NovaScreen (NVS) G Protein-Coupled Receptor Assay for human Angiotensin II receptor type 1 (AT1) (AID 2283263)
In short: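 Membranes from KAN-TS cells; radioligand competitive displacement, 3 h, filtration and scintillation counting. Single-point duplicate screen at 25 uM, then concentration-response up to 50 uM for hits; loss of signal fitted versus DMSO.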

Chain of sheep Cyclooxygenase-1 (Cox1), PTGS1 (gene 443551) (P05979 whole entry, looked up): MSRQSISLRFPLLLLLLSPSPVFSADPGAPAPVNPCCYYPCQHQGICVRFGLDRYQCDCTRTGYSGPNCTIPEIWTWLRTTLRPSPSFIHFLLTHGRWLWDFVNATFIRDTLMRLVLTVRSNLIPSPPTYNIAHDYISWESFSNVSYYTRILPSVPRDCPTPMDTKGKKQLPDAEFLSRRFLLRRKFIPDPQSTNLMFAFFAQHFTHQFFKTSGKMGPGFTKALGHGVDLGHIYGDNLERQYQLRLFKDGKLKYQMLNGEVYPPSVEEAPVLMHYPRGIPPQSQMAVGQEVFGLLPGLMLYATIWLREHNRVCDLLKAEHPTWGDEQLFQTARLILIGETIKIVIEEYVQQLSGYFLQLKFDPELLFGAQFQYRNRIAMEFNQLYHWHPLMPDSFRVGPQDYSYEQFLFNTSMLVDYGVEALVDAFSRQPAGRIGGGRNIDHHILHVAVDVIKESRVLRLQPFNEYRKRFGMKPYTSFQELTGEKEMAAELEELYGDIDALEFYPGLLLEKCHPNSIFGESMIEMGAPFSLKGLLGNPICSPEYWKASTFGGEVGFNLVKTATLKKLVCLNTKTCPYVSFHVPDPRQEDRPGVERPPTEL
Chain of human Adenosine A1 Receptor (AdoRA1), ADORA1 (gene 134) (P30542 whole entry, looked up): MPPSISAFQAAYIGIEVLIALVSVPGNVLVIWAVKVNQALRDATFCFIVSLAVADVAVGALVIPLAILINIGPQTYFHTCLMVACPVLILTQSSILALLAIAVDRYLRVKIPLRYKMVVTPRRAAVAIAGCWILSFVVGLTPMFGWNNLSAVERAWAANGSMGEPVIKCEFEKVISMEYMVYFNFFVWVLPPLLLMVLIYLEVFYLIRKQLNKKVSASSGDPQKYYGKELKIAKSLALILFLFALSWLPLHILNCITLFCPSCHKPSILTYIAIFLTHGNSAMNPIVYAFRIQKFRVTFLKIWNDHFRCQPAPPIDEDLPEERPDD
Chain of human Serotonin, 5-Hydroxytryptamine Receptor 7 (5HT7), HTR7 (gene 3363) (P34969 whole entry, looked up): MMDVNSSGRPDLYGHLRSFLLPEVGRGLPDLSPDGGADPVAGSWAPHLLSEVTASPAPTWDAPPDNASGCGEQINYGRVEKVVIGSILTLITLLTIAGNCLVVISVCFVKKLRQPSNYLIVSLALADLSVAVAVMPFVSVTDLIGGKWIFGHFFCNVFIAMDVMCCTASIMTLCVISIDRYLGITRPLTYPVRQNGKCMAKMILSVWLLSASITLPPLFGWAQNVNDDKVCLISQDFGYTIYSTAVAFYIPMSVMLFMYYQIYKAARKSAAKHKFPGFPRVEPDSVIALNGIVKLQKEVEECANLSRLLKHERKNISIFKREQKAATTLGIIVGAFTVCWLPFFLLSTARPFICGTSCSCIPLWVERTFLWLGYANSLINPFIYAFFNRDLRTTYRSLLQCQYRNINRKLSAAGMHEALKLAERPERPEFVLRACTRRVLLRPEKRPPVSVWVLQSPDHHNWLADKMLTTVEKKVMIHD
Chain of human Adenosine A2a Receptor (AdoRA2a), ADORA2A (gene 135) (P29274 whole entry, looked up): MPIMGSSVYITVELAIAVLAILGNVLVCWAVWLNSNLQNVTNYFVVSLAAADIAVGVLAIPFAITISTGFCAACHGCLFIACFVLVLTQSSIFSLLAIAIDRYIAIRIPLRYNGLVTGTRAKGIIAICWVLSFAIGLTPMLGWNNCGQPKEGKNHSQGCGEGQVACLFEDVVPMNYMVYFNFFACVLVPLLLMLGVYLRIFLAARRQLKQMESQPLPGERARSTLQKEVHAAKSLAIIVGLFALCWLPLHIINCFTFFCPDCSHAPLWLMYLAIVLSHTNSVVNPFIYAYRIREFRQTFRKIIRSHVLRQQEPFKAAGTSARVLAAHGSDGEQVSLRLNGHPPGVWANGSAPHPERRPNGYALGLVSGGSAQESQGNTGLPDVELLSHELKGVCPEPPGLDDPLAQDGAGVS
Chain of guinea pig Opioid, Kappa 1 Receptor (OpiateK), OPRK1 (gene 100135587) (P41144 whole entry, looked up): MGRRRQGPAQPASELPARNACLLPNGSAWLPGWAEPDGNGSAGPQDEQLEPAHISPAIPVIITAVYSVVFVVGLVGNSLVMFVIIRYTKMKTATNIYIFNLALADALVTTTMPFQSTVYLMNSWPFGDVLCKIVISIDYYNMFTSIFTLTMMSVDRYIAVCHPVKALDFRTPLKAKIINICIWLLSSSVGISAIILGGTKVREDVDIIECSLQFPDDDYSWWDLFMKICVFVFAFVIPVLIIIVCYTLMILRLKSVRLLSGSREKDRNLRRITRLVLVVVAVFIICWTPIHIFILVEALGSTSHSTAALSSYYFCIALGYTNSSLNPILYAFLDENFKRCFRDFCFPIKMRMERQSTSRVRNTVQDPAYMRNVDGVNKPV
Chain of human Adrenergic, Alpha 2A Receptor (Adra2A), ADRA2A (gene 150) (P08913 whole entry, looked up): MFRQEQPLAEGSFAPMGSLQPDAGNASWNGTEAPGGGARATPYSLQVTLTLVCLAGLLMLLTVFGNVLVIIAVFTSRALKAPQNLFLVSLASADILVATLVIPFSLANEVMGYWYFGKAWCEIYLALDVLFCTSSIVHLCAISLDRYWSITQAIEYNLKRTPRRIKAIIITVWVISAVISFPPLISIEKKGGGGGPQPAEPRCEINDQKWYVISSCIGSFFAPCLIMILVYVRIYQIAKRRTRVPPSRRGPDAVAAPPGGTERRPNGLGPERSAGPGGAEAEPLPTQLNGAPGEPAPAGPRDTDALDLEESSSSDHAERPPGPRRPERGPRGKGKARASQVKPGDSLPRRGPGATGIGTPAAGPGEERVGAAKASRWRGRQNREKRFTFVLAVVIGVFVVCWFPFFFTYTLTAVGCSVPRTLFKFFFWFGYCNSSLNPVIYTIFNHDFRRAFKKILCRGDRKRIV
Chain of guinea pig Leukotriene D4 Receptor (LTD4), CYSLTR1 (gene 100135514) (Q2NNR5 whole entry, looked up): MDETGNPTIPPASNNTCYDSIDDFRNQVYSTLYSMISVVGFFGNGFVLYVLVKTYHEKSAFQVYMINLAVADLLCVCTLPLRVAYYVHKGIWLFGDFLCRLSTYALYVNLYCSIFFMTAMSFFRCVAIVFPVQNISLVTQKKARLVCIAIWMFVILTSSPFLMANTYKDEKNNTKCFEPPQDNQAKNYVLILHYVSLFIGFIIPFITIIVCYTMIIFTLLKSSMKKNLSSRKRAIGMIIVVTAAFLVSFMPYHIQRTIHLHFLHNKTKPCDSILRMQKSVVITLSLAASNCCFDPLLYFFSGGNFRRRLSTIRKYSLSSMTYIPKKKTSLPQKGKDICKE
Chain of human Adrenergic, Alpha 2c Receptor (Adra2C), ADRA2C (gene 152) (P18825 whole entry, looked up): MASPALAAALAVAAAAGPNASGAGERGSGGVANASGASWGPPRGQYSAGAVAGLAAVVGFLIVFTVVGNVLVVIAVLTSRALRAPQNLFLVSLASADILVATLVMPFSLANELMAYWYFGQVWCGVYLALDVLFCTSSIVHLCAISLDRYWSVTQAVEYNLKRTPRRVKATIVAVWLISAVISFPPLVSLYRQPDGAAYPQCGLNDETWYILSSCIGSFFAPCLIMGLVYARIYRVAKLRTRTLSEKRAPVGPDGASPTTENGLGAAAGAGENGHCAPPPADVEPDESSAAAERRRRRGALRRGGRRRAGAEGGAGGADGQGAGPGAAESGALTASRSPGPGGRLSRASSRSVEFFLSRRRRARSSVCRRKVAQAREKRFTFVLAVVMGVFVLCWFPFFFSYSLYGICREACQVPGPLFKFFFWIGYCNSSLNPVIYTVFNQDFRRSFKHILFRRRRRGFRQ
Chain of Adenosine receptor A1 (Bos taurus) (P28190 whole entry, looked up): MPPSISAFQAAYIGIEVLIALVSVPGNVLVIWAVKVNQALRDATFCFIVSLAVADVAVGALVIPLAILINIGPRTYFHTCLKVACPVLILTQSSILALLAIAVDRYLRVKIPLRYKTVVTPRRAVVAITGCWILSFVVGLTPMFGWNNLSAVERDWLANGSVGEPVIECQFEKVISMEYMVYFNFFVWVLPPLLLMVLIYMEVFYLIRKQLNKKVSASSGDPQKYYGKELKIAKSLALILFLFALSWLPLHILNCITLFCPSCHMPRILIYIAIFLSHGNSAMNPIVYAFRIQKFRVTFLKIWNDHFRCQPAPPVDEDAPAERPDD
Chain of Type-1 angiotensin II receptor (Homo sapiens) (P30556 whole entry, looked up): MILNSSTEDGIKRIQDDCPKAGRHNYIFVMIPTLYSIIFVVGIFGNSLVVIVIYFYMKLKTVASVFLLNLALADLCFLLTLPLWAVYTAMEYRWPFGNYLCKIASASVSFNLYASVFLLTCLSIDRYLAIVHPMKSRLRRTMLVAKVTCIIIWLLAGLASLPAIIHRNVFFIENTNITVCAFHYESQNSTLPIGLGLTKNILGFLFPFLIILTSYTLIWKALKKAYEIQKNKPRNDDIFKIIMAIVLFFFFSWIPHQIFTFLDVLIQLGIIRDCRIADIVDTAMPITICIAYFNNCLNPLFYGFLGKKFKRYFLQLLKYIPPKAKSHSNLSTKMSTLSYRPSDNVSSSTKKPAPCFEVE
Chain of human Serotonin, 5-Hydroxytryptamine Receptor 6 (5HT6), HTR6 (gene 3362) (P50406 whole entry, looked up): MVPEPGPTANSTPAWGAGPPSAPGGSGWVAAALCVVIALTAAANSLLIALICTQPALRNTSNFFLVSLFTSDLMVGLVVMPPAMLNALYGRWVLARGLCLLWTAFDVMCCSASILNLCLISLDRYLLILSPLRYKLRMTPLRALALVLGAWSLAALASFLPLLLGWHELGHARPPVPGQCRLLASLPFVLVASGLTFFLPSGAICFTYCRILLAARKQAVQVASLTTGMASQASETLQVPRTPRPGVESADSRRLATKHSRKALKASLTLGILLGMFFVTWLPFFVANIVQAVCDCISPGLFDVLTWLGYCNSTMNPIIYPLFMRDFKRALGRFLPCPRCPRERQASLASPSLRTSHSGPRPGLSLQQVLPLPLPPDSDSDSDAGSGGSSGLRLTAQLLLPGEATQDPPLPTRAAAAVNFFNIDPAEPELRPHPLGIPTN

For `CCNc1nc(Cl)nc(NC(C)(C)C)n1`, the outcome [1] was “inactive”.

For `ClC(Cl)c1ccccc1`, the outcome [2] was “inactive”.

`Nc1ccc2ccccc2c1` was tested, and the AC50 [3] was 19.4 µM (active).

`Nc1ccc([N+](=O)[O-])cc1Cl` was tested, and the AC50 [3] was 15.1 µM (active).

In the case of `c1ccc2c(c1)Nc1ccccc1S2`, the AC50 [3] is reported as 9.71 µM (active).

In the case of `CCOP(=S)(OCC)SCSCC`, the outcome [4] is reported as “inactive”.

In the case of `CCOP(=S)(S)OCC`, the outcome [4] is reported as “inactive”.

In the case of `Cc1cc(C)c(C(=O)P(=O)(c2ccccc2)c2ccccc2)c(C)c1`, the AC50 [5] is reported as 25 µM (active) and the AC50 [1] is reported as 36 µM (active).

With `CSC(C)(C)C=NO` the outcome [6] was “inactive”, the outcome [7] was “inactive” and the outcome [5] was “inactive”. The outcome [8] was “inactive”, the outcome [1] was “inactive” and the outcome [9] was “inactive”. For the same molecule, the outcome [10] was “inactive”, the outcome [11] was “inactive” and the outcome [12] was “inactive”. The outcome [13] was “inactive”.

`Nc1cc2c3c(c1)C(c1ccccc1)=N[C@@H](NC(=O)c1cccnc1)C(=O)N3CC2` was tested, and the AC50 [4] was 15.1 µM (active) and the outcome [9] was “inactive”.

In the case of `O=[N+]([O-])c1cc(Cl)ccc1Cl`, the outcome [10] is reported as “inactive”.

For `O=C(O)C1C(C(=O)O)C2(Cl)C(Cl)=C(Cl)C1(Cl)C2(Cl)Cl` (stereo not drawn), the AC50 [7] was 2.88 µM (active).
